Screens (PubChem)
PAFAH1B2 FP inh = PAFAH1B2 (human) inhibition | P68402 | recombinant PAFAH1B2, FP-rhodamine activity probe, fluorescence polarization | inhibition, % at 3.39 µM | hit rate 1.2% among 340,000;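 active = inhibition above the mean of all tested compounds plus 3 SD, cut at about 24% in these data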;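 note: 0% = enzyme with DMSO and 100% = wells lacking PAFAH1B2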
Target sequence (P68402 whole entry, looked up): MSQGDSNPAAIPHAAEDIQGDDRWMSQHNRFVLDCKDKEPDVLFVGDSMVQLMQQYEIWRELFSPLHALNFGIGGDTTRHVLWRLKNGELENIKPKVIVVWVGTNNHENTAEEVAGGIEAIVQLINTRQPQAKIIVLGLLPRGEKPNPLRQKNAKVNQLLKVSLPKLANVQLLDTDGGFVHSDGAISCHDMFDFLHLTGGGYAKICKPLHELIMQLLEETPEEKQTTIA
PP5 inh = inhibitors of human protein phosphatase 5 (PP5) | P53041 | purified PP5c, OMFP substrate fluorescence | inhibition, % at 6.7 µM | hit rate 0.18% among 320,000 | AID 1987;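 active = inhibition above the campaign's mean inhibition across all tested compounds plus 3 SD, cut at about 9.5% in these data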;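 note: 0% = DMSO only and 100% = 100 µM cantharidin control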
pPAFAH FP inh = pPAFAH (human) enzyme inhibition; inhibition, % at 3.39 µM; recombinant pPAFAH, FP-rhodamine probe fluorescence polarization; AID 463082; Q13093; hit rate 1.5% among 330,000;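 active = inhibition above the mean inhibition across the screen plus 3 SD, cut at about 25% in these data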;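 note: inhibitors block binding of the rhodamine activity-based probe so polarization drops; 0% = enzyme with DMSO and 100% = wells lacking pPAFAH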
PAFAH1B3 FP inh = PAFAH1B3 (human) inhibition. hit rate 0.28% among 340,000. recombinant PAFAH1B3, FP-rhodamine probe, fluorescence polarization. inhibition, % at 3.39 µM. Q15102. AID 492972;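 active = inhibition above the screen-wide average of all tested compounds plus 3 SD, cut at about 25% in these data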;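 note: 0% = enzyme with DMSO only and 100% = wells lacking PAFAH1B3 protein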
PAFAH2 inh = inhibitors of human PAFAH2. Q99487. recombinant PAFAH2, FP-rhodamine activity probe, fluorescence polarization. inhibition, % at 3.39 µM. hit rate 0.99% among 340,000. AID 492956;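 active = inhibition above the mean over all tested compounds plus 3 SD, cut at about 30% in these data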;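 note: inhibitors block probe labeling of enzyme so polarization drops; 0% = enzyme with DMSO and 100% = wells lacking PAFAH2 protein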
PP1 counter = PP1-alpha (human) inhibition in PP5 counter-screen | P62136 | purified PP1alpha, OMFP fluorescence | inhibition, % at 6.7 µM | hit rate 0.9% among 320,000 | AID 2235;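 active = inhibition above the mean inhibition of all tested compounds plus 3 SD, computed separately for each screening campaign, cut at about 15% in these data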
Target sequence (P62136 whole entry, looked up): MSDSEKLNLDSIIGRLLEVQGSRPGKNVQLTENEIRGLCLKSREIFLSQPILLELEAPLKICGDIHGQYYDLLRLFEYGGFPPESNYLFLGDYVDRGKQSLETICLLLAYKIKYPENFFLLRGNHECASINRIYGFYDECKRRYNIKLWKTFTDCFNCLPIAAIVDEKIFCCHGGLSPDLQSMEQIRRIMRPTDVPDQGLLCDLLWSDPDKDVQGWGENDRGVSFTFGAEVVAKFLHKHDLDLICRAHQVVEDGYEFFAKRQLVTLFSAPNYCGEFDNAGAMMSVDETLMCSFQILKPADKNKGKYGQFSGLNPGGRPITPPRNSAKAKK
The depositor's hits bear a star; . = no result given. Rows were chosen to be rich in hits. Some 3.4% of all compounds tested hit in one or more screens of this group.

SMILES	PAFAH1B2 FP inh	PP5 inh	pPAFAH FP inh	PAFAH1B3 FP inh	PAFAH2 inh	PP1 counter
CC(=O)c1ccc(N2CCN(S(=O)(=O)c3cc(-c4cc(C)no4)ccc3C(C)C)CC2)cc1	2.3	3.9	11.9	0.8	5.2	15.1
Cc1ccc(S(=O)(=O)N2CCC(C(=O)N3CCCC(C(F)(F)F)C3)CC2)cc1C (configuration not stated)	4.2	1.3	-3.8	1.8	6.0	-3.7
CCOC(=O)N/N=C/c1ccc(OCCSc2ccc(Cl)cc2)c(OC)c1	17.7	4.8	34.4*	3.2	1.2	2.4
Cc1ccc2[nH]cc(CCNC(=O)C3CCCO3)c2c1 (configuration not stated)	3.5	-0.5	7.8	13.3	-0.5	1.6
Cc1cc(C)cc(NC(=S)N2CCN(S(=O)(=O)c3ccccc3)CC2)c1	5.7	.	.	4.3	-7.9	.
CC(C)(C)NC(=O)c1ccccc1NC(=O)c1ccc2c(c1)OCO2	0.0	1.0	1.7	6.4	3.0	-1.6
CCOc1ccccc1CN1CCN(Cc2csc(C(C)=O)c2)CC1CCO (configuration not stated)	3.4	-0.6	2.0	7.6	12.4	1.0
CCNc1ccccc(C(=O)/C=C/c2ccc3c(c2)OCO3)c1=O	5.5	2.4	31.7*	8.2	29.9*	9.3
CC(C)CCNC(=O)Cc1c(C(=O)O)[nH]c2ccc(Cl)cc12	50.2*	-0.9	5.0	7.1	6.5	-2.1
CC(=O)N1c2ccc(S(=O)(=O)N3CCCC3)cc2CC1C(=O)NCc1ccccc1F (configuration not stated)	3.4	0.4	-3.3	2.2	1.5	-5.5
COc1ccccc1C(=O)C1CCCN(C(=O)c2ccco2)C1 (configuration not stated)	4.3	0.3	1.6	0.6	1.2	-0.8
COc1ccc(NS(=O)(=O)c2cccc(C(=O)NCC(c3ccc(OC)cc3)N3CCOCC3)c2)cc1 (configuration not stated)	-0.6	0.0	32.0*	6.4	-3.1	0.6
COC(=O)Cn1c(=NC(=O)c2sc3ccccc3c2Cl)sc2cc(S(N)(=O)=O)ccc21	-11.0	-0.6	-6.5	-21.6	-12.1	26.2*
Cc1cccc(N2CCN(C(=S)c3ccc4c(c3)OCO4)CC2)c1	6.0	.	.	8.0	1.8	.
CC(C)c1ccc(NC2CCCN(C(=O)c3n[nH]c4c3CCC4)C2)cc1 (configuration not stated)	26.9*	0.2	3.1	1.7	3.3	-0.7
CC(=O)Nc1ccc(/C=N/NC(=O)CNC(=O)c2ccccc2)cc1	-0.6	-0.1	4.7	13.9	4.9	-3.1
COc1cccc(-c2coc3c(C)c4oc(=O)c(CCC(=O)O)c(C)c4cc23)c1	5.6	3.0	24.9*	0.9	9.5	14.5
COCC(=O)N(Cc1cc2cc(C)ccc2[nH]c1=O)c1ccccc1	2.4	0.8	-1.4	12.4	1.1	0.2
CC(C)NC(=O)c1ccc2c(c1)N(CC(=O)N1CCCCC1)C(=O)C(C)(C)O2	4.0	3.0	7.2	7.2	0.2	4.0
CN1CCN(S(=O)(=O)c2ccc(Sc3nnnn3-c3ccccc3)c([N+](=O)[O-])c2)CC1	38.5*	-4.6	-1.4	9.1	10.1	10.9
N#CC1(Nc2cccc(Cl)c2)CCCC1	6.2	.	.	4.7	10.0	.
NC(=O)c1cccc(-c2cnc(N)c(C(=O)c3cccnc3)n2)c1	-0.1	.	.	10.1	5.5	.
CN(C)c1cccc(/C=C(\C#N)c2ccccc2)c1	5.8	1.4	33.7*	8.4	-4.7	4.2
O=[N+]([O-])c1ccc(/C=N/Nc2ccnc3cc(Cl)ccc23)o1	1.4	0.8	28.1*	4.5	-2.5	6.7
CCN(CC)C(=O)CSc1ncnc2sccc12	-1.8	2.5	3.1	8.4	3.6	0.4
SMILES	PAFAH1B2 FP inh	PP5 inh	pPAFAH FP inh	PAFAH1B3 FP inh	PAFAH2 inh	PP1 counter
COc1ccc(CCNC(=O)COC(=O)c2sc(C)nc2C)cc1	0.7	1.2	7.7	0.2	22.7	-2.6
O=c1c2sc3nc(N4CCOCC4)c4c(c3c2ncn1C(c1ccccc1)c1ccccc1)CCCC4	2.2	.	.	2.1	-0.3	.
Nc1c(S(=O)(=O)c2cccc(Cl)c2)c2nc3ccccc3nc2n1/N=C/c1ccc(O)c(O)c1	.	7.8	71.3*	.	.	13.2
O=C(c1ccc(Oc2cc(Cl)cc(Cl)c2)o1)N1CCCCC1	4.4	-0.3	32.0*	4.2	11.6	-2.4
Cc1cc(OCCCC(=O)Nc2cccc(-n3cnnn3)c2)ccc1Cl	-1.4	2.0	-2.7	-5.8	-3.5	1.8
CCOC(=O)C1=C(C)NC2=C(C(=O)c3ccccc32)C1c1ccc(O)cc1 (configuration not stated)	6.0	5.7	32.2*	12.5	15.8	1.4
O=Cc1cn(CCOc2ccccc2)c2ccccc12	2.2	0.9	0.5	8.3	1.5	0.8
COc1cc(OC)c(C=NNC(=S)NC23CC4CC(CC(C4)C2)C3)c(OC)c1	5.6	.	.	7.5	6.9	.
CCOc1cccc(C(=O)Nc2ccc(N3CCCC3)cc2)c1	-6.9	3.7	20.0	6.8	1.1	16.2*
Cc1nc2cc(NCc3ccc(Cl)cc3)ccc2n1C	27.6*	2.3	0.7	-2.0	-1.6	-0.6
CCN(CC)S(=O)(=O)c1ccc(/C=C/C(=O)OCC(=O)NCc2ccco2)cc1	8.7	.	30.0*	-5.8	74.8*	.
Cc1c(C(=O)Nc2ccccc2C(=O)N2CCOCC2)cccc1[N+](=O)[O-]	-3.4	1.6	-1.7	1.9	1.7	-6.1
O=C1CC(SCc2nc3ccccc3[nH]2)C(=O)N1c1ccc(F)c(Cl)c1 (configuration not stated)	28.8*	2.1	2.0	4.9	2.0	0.0
CC(=NNC(=O)c1ccc(NS(=O)(=O)c2ccc(Br)cc2)cc1)c1cccnc1	29.2*	.	7.2	4.2	-1.3	.
O=c1[nH]c2cc(Cl)ccc2n1-c1ccccc1	1.4	2.0	28.5*	4.5	7.2	1.4
CCOC(=O)C1CCN(C(=O)COC(=O)CSc2ccc([N+](=O)[O-])cc2)CC1	9.3	0.8	31.5*	4.9	0.1	-1.9
Cc1ccc(CNC(=O)N[C@@H](Cc2ccccc2)C(=O)O)cc1	26.3*	-5.4	0.9	2.2	-0.4	-2.5
COc1cc(/C=C(\C(=O)O)c2ccc(S(=O)(=O)N3CCCC3)s2)ccc1OCCC(C)C	3.5	.	.	14.6	11.2	.
Cc1cc(N/N=C/c2cccc(Cl)c2)nc(NCc2ccccc2)n1	-0.1	2.2	-3.8	6.9	1.1	15.5*
